In the supplement of paper PMC6555819 one finds PBM binding z-score data, which are given here for 40 sequences.

The test system of the assay is VDR:RXRa (NR concentration 270 nM, RXRa partner concentration 90 nM). Briefly: PBM binding z-score (relative to random genomic background probes); higher = stronger binding; sequences stand for … in GC…GCGATTGACAGCGTAGAATGAAGG
As for the experimental part:
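Protein-binding microarray (Agilent 4x180K custom design, double-stranded 60-nt probes: 5' GC cap, 34-nt variable region, 24-nt constant primer region; full probe sequence given). Purified or IVT nuclear receptor:RXRα heterodimers (3:1 NR:RXRα, mostly 270:90 nM) or homodimers were incubated for 1 h in PBS with 2% milk and no ligand, then detected with Alexa488 antibodies. Fluorescence from o1-orientation probes (~5 replicates averaged) was converted to z-scores against 500 random hg19 background probes. Variable regions are seed direct-repeat (DR0–DR5) sites, all their single-nucleotide variants and half-site ablations.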
CGAACAAGGTCAGAACAGGACAGTGAAGGATGAT gave a PBM binding z-score of 3.

For the sequence GCTGACGGGTCAAAGGTTATAGCATGAATAGAAT, the PBM binding z-score was 5.27. Sequence TCGAGTAGGTTAGGGGCATTCAGAATGGCGTCGA came in with a PBM binding z-score of 0.508. In the case of GCTCGGAGGACGAGGTCAGAGCTTTGTCCGTAGA it was 2.2; in that of ATCGAAAGGTCGTGAGGGGAGTATACAGAAAGGC, 3.55; in that of ACTACCAGGCCAAGGGTCACTCAAGATTAGTCCG, 3.07. As for CGTCCTAGGTCAATGCTAGGTCAGTGAAAGCATT, the PBM binding z-score came to 3.02. To AGTCAAAGTTCATCTAGGTAATGTAAGATATGCT belongs 5.13; to ACCTCTAGGTAAGACTCAGTTCAGTGAAGAACGC, 0.00811.

CCTAGCAGGTCAGGGTCACTCAAGCATTTCGCTT: the PBM binding z-score was determined as 4.13. To CCTCCAAGGTCAATGCTAGGTCAGTGAAAGCATT belongs 4.74. To ACAGACAGGTGAGTGAAGGAAACTCAGCTGGACG belongs -0.816; to CCTTACGAGTCAAGGTTATAGCACGGGTGGTACG, 0.509. TCATATAGGAAAATGCTAGGTGAAAGTCCGATCT: the PBM binding z-score was 0.9.

Take CAGCCTAGGTCAGGGCCAGTATTGGAGGAACGTT: the PBM binding z-score is -0.0862. ATCGATAGGTCGTGAGGTGAGTATACAGAAAGGC yielded a PBM binding z-score of 1.08. On to ACTAGCAGGCCAAGGGTCACTCAGGATTAGTCCG, for which the PBM binding z-score was determined as 3.03.

Sequence CAAACTAGGTTACAGAGGTCAAAGTCCGTGCGTA came in with a PBM binding z-score of 7.06.

Turning to CCTATTAGTTGACCATAAGGGCAACCGCAGCTCG, the PBM binding z-score came out at 0.982. To GCAGACAGGTGTAACGCAGGTAACTCAGGGTGGC belongs -0.647; to TCTTGTAGATCAGGAGGTTAAGAAAGCTGGCCAA, 0.556.

Regarding CAAACTAGGTCACCGGAAGGTAAAAGTCCGCATG, the PBM binding z-score is 2.84.

TTTACAGGGTCAAAGGCCAGAGTACGAATGTCGA: the PBM binding z-score is 4.79. Turning to ACAGACAGGTGAGTGAAGGTGACTCAGCTGGACG, the PBM binding z-score was -0.119. Regarding AATACAGGGTCAACGTAGGCCAGAGTACGCACAG, the PBM binding z-score was 5.06.

As to TCTGCTAGGTCAACGATGGTCAGCTACTCTGCTA, the PBM binding z-score is 1.68. To AGAATGAGGTTACCAAAGCTCAGGGAAACGCTTG belongs 0.99.

AGAATGAGGTTATTAAGATCAGGGACTTGCGGTC yielded a PBM binding z-score of 2.47. In the case of TCATATAGGTAAAGGTGAAAGTCGAACGATATGA it was 0.971; in that of TAGCCTAGGGCATGCGGGCCAGTATAGTGTCGGC, -0.814; in that of CGAACTAGGTTAGAACAGGACAGTGAAGGATGAT, -0.215. Turning to ATCGAAAGGTCGATGTGAGTATAGAGAAAGGGAA, the PBM binding z-score came out at 1.97. In the case of ATATGTAGGTTAAGGATCATTCAGGTTGGTTCGC it was 1.45. In the case of TCTCGGCGGACACGAAAGGTCAGAGCTCGACATC it was 2.19; in that of TCTTGTAGATCAAAGGTTAAGAACGCCGAAGCCT, 1.47; in that of ATCTCGAGGTAAAGATAGTTCAGTGAATGCAAAT, 1.23. In the case of TCTAGTAGGTTACCAATGGGGCATTCAGCTTTCT it was 0.81. GCTCGGAGGACAACGTCAGAGCTTTGTCCGTAGA: the PBM binding z-score was -0.935. In the case of ATCTCTAGGTAAAGTTCAGTGACAGATCGATAGA it was 1.63; in that of CAAACTAGGGCAAAGGTCAAAGTCGAGCCAACCA, 5.41.
